# SW480 rerep: DNA re-replication induction in SW480 cells; SW480 DNA re-replication, Hoechst DNA content imaging, 48 h; Potency, µM (top dose mostly 46.1 µM), for inactives: top-dose re-replication activation, most hits filed as activators; 340,000 compounds, 1.8% hits; also: % of control where 0% means no effect; nearly all actives have a fitted effect of over 55% in size
#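 Cells (250 per well) received 23 nL compound or DMSO by pin tool and were kept 48 hr at 37 C, 5% CO2. Nuclei were then stained with Hoechst for 40 min and scanned for DNA content.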
# KB-3-1 cytotox: KB-3-1 parental cell cytotoxicity; KB-3-1 viability, CellTiter-Glo ATP luminescence, 72 h; Potency, µM (top dose mostly 46.1 µM), hits mostly cytotoxic; 400,000 compounds, 1.4% hits; AID 1347075; also: % is scaled to controls: 0 for no effect and ±100 for the full control effect; nearly all actives have a fitted effect of over 60% in size
#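 Parental KB-3-1 viability, qHTS format: 72 h compound exposure, 37 °C; CellTiter-Glo; media-only wells and DMSO plates as controls; concentration-effect fits on corrected data.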
# RGS4 inh: inhibitors of human regulator of G protein signaling 4; P49798; Transcreener GDP fluorescence polarization, RGS4-accelerated GTP hydrolysis; Potency, µM (top dose mostly 114 µM), inactives show top-dose activity change, negative = inhibition, usual class: inhibitors; 390,000 compounds, 0.039% hits; AID 504845; also: % is scaled to controls: 0 for no effect and ±100 for the full control effect; nearly all actives have a fitted effect of over 75% in size
#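 MLSMR compounds (23 nl, pin-transferred) preincubated 10 min at room temperature with a 500nM (2x) first reagent, then RGS4 at 900nM (2x) plus Transcreener GDP mix added; fluorescence polarization (620/688 nm) read before and after 90 min at 30 °C.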
# PTAP TSG101 blk: blocks PTAP/TSG101 interaction to inhibit HIV-1 budding. 340,000 tested, under 10 active. AID 493005. Potency, µM (doses to about 115 µM), for inactives: at the top dose activity change, negative = inhibition, hits mostly inhibitors. Q99816. Fluorescence polarization, FITC-PTAP peptide / Tsg101 binding; active = well fitted inhibition curve with a large enough effect in the main read-out, with a control signal flat, not every such curve was filed as active; inconclusive = small, poorly fitted or top-dose-only effect, or effect the other way, or a change in a side signal; inactive = no such curve, though single readings can be large or run the other way; also: % of control where 0% means no effect
# Target sequence (Q99816 whole entry, looked up): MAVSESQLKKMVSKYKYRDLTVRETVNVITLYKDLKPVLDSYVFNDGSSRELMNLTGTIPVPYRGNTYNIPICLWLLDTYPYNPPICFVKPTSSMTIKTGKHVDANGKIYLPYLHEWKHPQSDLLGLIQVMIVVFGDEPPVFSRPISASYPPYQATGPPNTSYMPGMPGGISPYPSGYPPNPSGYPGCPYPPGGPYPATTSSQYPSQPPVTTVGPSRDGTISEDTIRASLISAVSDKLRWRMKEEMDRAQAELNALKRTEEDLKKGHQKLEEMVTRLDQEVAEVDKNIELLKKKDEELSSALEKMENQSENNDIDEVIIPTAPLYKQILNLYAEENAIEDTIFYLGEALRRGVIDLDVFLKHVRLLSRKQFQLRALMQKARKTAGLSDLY
#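 Tsg101 binding domain (10 uM final) was mixed with compound and a FITC-labeled PTAP peptide (50 nM final) in HEPES pH 7.5 buffer with NaCl, Tween 20, EDTA and TCEP; fluorescence polarization was read after 20 min at r.t.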
# KB-V1 cytotox: kills drug-selected multidrug resistant KB-V1 cells | KB-V1 MDR cells viability, CellTiter-Glo, 72 h | Potency, µM (top dose mostly 46.1 µM), usual class: cytotoxic | 400,000 compounds, 3.4% hits | AID 1347076; also: % is scaled to controls: 0 for no effect and ±100 for the full control effect; nearly all actives have a fitted effect of over 60% in size
#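 Potencies derive from concentration-effect curves fitted to normalized luminescence (CellTiter-Glo) of KB-V1 cells treated for 72 h at 37 degrees C in phenol-red-free DMEM containing 10% FBS.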
# MCF10A rerep: inducers of DNA re-replication in MCF 10A breast cells. MCF 10A DNA re-replication, Hoechst nuclear intensity, 48 h. AID 624296. Potency, µM (highest dose often 46.1 µM), without a hit: at the highest dose activity, positive = re-replication, hits mostly activators. 350,000 compounds, 2.9% hits; also: % of control where 0% means no effect; nearly all actives have a fitted effect of over 50% in size
# * = called active by the depositor; i = inactive; ? = inconclusive; nt = no result given; [ ] = dose if it differs, or a comment. An excerpt weighted towards active compounds, which were near 6.6% of everything screened. Unless noted, calls follow the shape of the dose curve; as a rule, active = well fitted curve in the direction sought with a large enough effect; inconclusive = small, poorly fitted or top-dose-only effect, or another doubt; inactive = no such curve, though single readings can be large; an effect the other way counts as inactive or inconclusive. Potency is read from the fitted curve at half-maximal effect.
SMILES,SW480 rerep,KB-3-1 cytotox,RGS4 inh,PTAP TSG101 blk,KB-V1 cytotox,MCF10A rerep
CCOC(=O)c1sc2nc(CC(=O)OC)nc(NCCN3CCOCC3)c2c1C,-8.0%,?,-9.4%,-1.1%,3.66µM*,3.1%
CN(C)c1ccc(C=Cc2cnccn2)cc1,?,i,-12.3%,-4.8%,i,18.4µM*
CC(C)OCCCNC(=O)c1cn(C)c2ccc(S(=O)(=O)N3CCCCCC3)cc2c1=O,nt,?,-1.7%,nt,i,nt
CCC(=O)N1CCc2cc(CNC(=O)Cc3ccc(F)cc3)ccc21,nt,nt,-0.2%,nt,nt,nt
O=C(/C=C/c1cn(CC(O)CN2CCCCCC2)c2ccccc12)c1ccccc1 (configuration not stated),nt,?,-5.6%,nt,i,nt
COc1ccc(NC(=O)C2CC(=O)N/C(=N/N=C/c3ccccc3)S2)cc1 (configuration not stated),4.3%,i,18.9%,37.9%,i,3.6%
O=C(C[N+]12CCCc3cccc(c31)CCC2)c1ccccc1,nt,?,nt,nt,i,nt
Cc1ccsc1C(=O)OCC(=O)Nc1sccc1C(N)=O,-1.1%,i,-23.3%,-4.6%,18.4µM*,13.8%
Cc1ccc(S(=O)(=O)N2CCN(c3nc(-c4cccs4)nc4cccnc34)CC2)cc1,nt,i,15.1%,nt,i,nt
Cc1ccc(OC(C)C(=O)Nc2nonc2-c2ccc(Br)cc2)cc1C (configuration not stated),nt,i,-9.4%,nt,i,nt
COc1ccc(OC)c(Nc2ncnc3c2cnn3-c2cccc(C)c2)c1,7.31µM*,?,7.3%,-2.6%,?,?
O=[N+]([O-])c1cccc(N/N=C/c2cc([N+](=O)[O-])ccc2O)c1,-8.2%,i,-23.8%,-2.1%,i,?
Cc1ccc(S(=O)(=O)N(c2cccc(C(F)(F)F)c2)C2C=CS(=O)(=O)C2)cc1 (configuration not stated),?,i,2.6%,-5.2%,i,23.1µM*
O=C(NC(=S)N1CCOCC1)c1cn(-c2ccccc2)nc1-c1ccc(F)cc1,10.1%,i,?,-1.3%,20.6µM*,8.9%
Cc1cccc(N2CC(C(=O)Nc3ccc(S(=O)(=O)N4CCCCC4)cc3)CC2=O)c1C (configuration not stated),7.6%,i,-26.4%,-2.8%,i,13µM*
O=C1N/C(=N\N=C\c2ccccn2)SC1Cc1cccc(SC(F)F)c1 (configuration not stated),?,?,19.8%,-0.2%,3.66µM*,?
CS(=O)(=O)c1ccc(C(=O)OCC(=O)NC23CC4CC(CC(C4)C2)C3)cc1[N+](=O)[O-],?,i,-5.1%,0.5%,i,4.11µM*
O=C(NCc1ccccc1)NC1CCCCC1,11.8%,i,9.1%,-13.5%,i,0.3%
CCc1ccc(OCC(=O)NCC(c2ccc(OC)cc2)N2CCOCC2)cc1 (configuration not stated),nt,nt,5.5%,nt,nt,nt
CSc1ccc(/C=C/C(=O)c2ccc(NC(=O)C(C)C)cc2)cc1,?,?,-24.0%,-1.3%,?,?
COc1cccc(-c2noc(C3CCCN(S(=O)(=O)c4cccc(Cl)c4C)C3)n2)c1 (configuration not stated),2.6%,i,-2.9%,0.4%,14.6µM*,24.6%
O=C(COc1ccc(Cl)cc1)NCCc1csc(-c2ccc(C(F)(F)F)cc2)n1,nt,nt,0.5%,nt,nt,nt
N#CC1c2ccccc2C=CN1C(=O)N(c1ccccc1)c1ccccc1 (configuration not stated),?,?,?,3.0%,20.6µM*,3.26µM*
CC(C)COc1cccc(C(=O)Nc2cc(S(=O)(=O)N3CCOCC3)ccc2N2CCCC2)c1,11.9%,i,?,-1.4%,18.4µM*,18.0%
CC1CCCN(c2sc(S(C)(=O)=O)nc2S(=O)(=O)c2ccc(Cl)cc2)C1 (configuration not stated),24.9%,i,10.6%[56.9 µM],-8.2%,?,7.6%
CCOc1ccc(Br)cc1/C(C)=N\NC1=NCCN1,?,6.51µM*,20.3%,-1.1%,?,?
CC(=O)Oc1ccccc1Cn1c(C)c(C(=O)N(C)Cc2ccc(F)cc2)sc1=O,nt,?,nt,nt,18.4µM*,nt
